Measured values from PubChem BioAssay (NCI).
Compounds without any hit were thinned out: in the full panel of roughly 83,000, 20% have a hit.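 Growth was measured after 48 h exposure to one concentration of compound in 96-well plates. Values under 10 count as active.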 The source made the active and inactive calls.

The molecules below were run on HL-60(TB) leukemia (assay: NCI-60 one-dose screen, 48 h (100 = growth as untreated, 0 = no growth, -100 = all killed)). Settings: 10 µM unless noted.

SMILES | growth
COC1=CC(=O)C(OC)=C(OC)C1=O | 61.4% (inactive)
O=[N+]([O-])c1ccc(S(=O)(=O)OCCCCOS(=O)(=O)c2ccc([N+](=O)[O-])cc2)cc1 | 101% (inactive)
COc1ccc(N2CCC(=S)NC2=S)cc1 | 99% (inactive)
C=C1CCC2C3(C)COC(c4ccccc4)OC3CCC2(C)C1/C=C/C1=CCOC1=O (stereo not given) | 0.949% (active)
O=C(Nc1ccc(Cl)cc1)Oc1c(Cl)c(Cl)c(Cl)c(Cl)c1Cl | 98.5% (inactive)
COc1ccc(-c2cc(-c3ccc(N(C)C)cc3)c(C#N)c(N3CCCC3)n2)cc1 | 67.2% (inactive)
O=C1/C(=C\c2cccn2C(=O)c2ccccc2)c2ccccc2N1c1c(Cl)cccc1Cl | 9.37% (active)
O=C1OCC2=C1C(c1ccncc1)c1cc3c(cc1N2CCO)OCO3 (stereo not given) | 99.2% (inactive)
COc1ccc(-c2nc(SCC(=O)Nc3nc4ccc(C)cc4s3)[nH]c(=O)c2C#N)cc1OC | 105% (inactive)
Cn1cc(-c2csc(-c3cn(C)c4ccc(F)cc34)n2)c2cnccc21 | -44.8% (active)
CCN(CC)CCOC(=O)c1ccc(N=Nc2ccc(O)c(OC)c2)cc1 | 97.5% (inactive)
NC1=NN(O)C2=CC([N+](=O)[O-])C=CC2=N1 (stereo not given) | 103% (inactive)
CNC1=C(Br)C(=O)c2c(C(=O)OC)c(C)nc(C)c2C1=O | 24.5% (inactive)
O=S(=O)(NCCCNc1nccc(-c2c(-c3ccc(F)c(O)c3)nc3sccn23)n1)c1ccc(F)cc1 | -54.8% (active)
COc1nc2c(c(=O)[nH]1)C(c1ccc(Oc3ccnc4cc(Cl)ccc34)c(OC)c1)C=C(c1cc(OC)c(OC)c(OC)c1)N2 (stereo not given) | 97.9% (inactive)
Cc1ccccc1Nc1nc2nonc2nc1Nc1cccc(C)c1C | 69.8% (inactive)
CCC(C)C1NC(=O)C(CCCCN)NC(=O)C(CCCCN)NC(=O)C(CC(C)C)NC(=O)C(CCCCN)NC(=O)C(C(C)CC)NC(=O)C(C(C)C)NC(=O)C(C(C)CC)NC(=O)C(CCCCN)NC(=O)C(CCCCN)NC(=O)C(C)NC(=O)C(CCCCN)NC(=O)C(CC(C)C)NC1=O (stereo not given) | -35.2% (active)
COc1ccc2[nH]c(=O)c(/C=N/Nc3nc(-c4ccccc4)cs3)c(O)c2c1 | 83.9% (inactive)
COc1ccc(S(=O)(=O)Nc2c(/C=C\c3cc(OC)c(OC)c(OC)c3)ccc(OC)c2O)cc1 | -42.3% (active)
C=C1c2c(C)nn(-c3ccc(C#CCOC4OC(CO)C(O)C(O)C4O)cc3)c2N(C)C23C[C@H]1C1(C)c4c(C)nn(-c5ccc(C#CCOC6OC(CO)C(O)C(O)C6O)cc5)c4N(C)C(C)(C[C@H]12)C3 (stereo not given in full) | -22.8% (active)

SMILES | growth
CCOC(=N)c1ccc(C(=N)OCC)cc1 | 101% (inactive)
COc1cccc(OC)c1Oc1c(-c2nc3ccccc3s2)c(C)nn1-c1ccccc1 | 81.8% (inactive)
Nc1ccc(S(=O)(=O)Nc2cc(F)cc(F)c2)cc1 | 73% (inactive)
CNC(=O)c1c(NC(=O)c2ccc(C(C)C)cc2)sc2c1CCC(=O)C2 | -13.9% (active)
COc1ccc(-c2ccc(-c3ccc(C(=N)N)nc3)s2)cc1 | -47.3% (active)
COc1ccc(/C=C/c2nc(N3CCOCC3)c3nc(Cl)c(Cl)cc3n2)cc1OC | 91.9% (inactive)
O=c1c2cccc3c(N4CCCC4)ccc(c32)c2nc3ccccc3n12 | 72% (inactive)
O=C(CCCCCCc1nc2ccc(Br)cc2[nH]1)NO | 2.12% (active)
O=C1c2ccccc2C(=O)c2c1ccc1[nH]c(-c3cccs3)nc21 | 93.6% (inactive)
CC(=O)Nc1ccc(-c2cc3c(NCc4ccc(F)cc4)ncnc3s2)cc1 | 89.1% (inactive)
Cc1nc2nc(SCC(=O)O)[nH]c2c(=O)[nH]1 | 94.7% (inactive)
C[C@@]1(N2C(=O)OC[C@@H]2c2ccccc2)C(=O)N([C@H](CC(=O)N2CCC(N3CCCCC3)CC2)C(=O)NCc2cccc(C(F)(F)F)c2)[C@@H]1/C=C/c1ccccc1 | 81% (inactive)
CCN1C(=O)N(CC)C2C1NN=c1s/c(=C\c3ccc(F)cc3)c(=O)n12 (stereo not given) | -47% (active)
CN1C(=O)C(C2=NN(C=O)C(c3ccc(F)cc3)C2)C(=O)N(C)C1=O (stereo not given) | 105% (inactive)
O=C(Nc1ccc(OS(=O)(=O)c2ccc(F)cc2)cc1)c1ccc(Cl)cc1 | 90.9% (inactive)
N#CC(C#N)N=Nc1ccc(Cl)cc1 | -26.8% (active)
COc1ccc(NC(=O)/C=C/c2ccc(NC(=O)N3CCCC3)cc2)cn1 | 102% (inactive)
NS(=O)(=O)c1ccc(-n2ncc3c(SCc4ccccc4)ncnc32)cc1 | 88.1% (inactive)
COc1ccc(-c2nn(-c3cccc(Cl)c3)cc2-c2cc(-c3ccccc3)[nH]c(=O)c2C#N)cc1 | 111% (inactive)
Cc1ccc2c(c1)CC(O)CC1C(=O)N(CCO)CC(=O)N21 (stereo not given) | 96.9% (inactive)
